# From the supplement of paper PMC10515830
# Structures can show the parent of a compound that is named as a salt.
# Columns and labels:
# Settings in all cases: 10 µM; exposure time 6 h
# [1] = system: Danio rerio larvae (5 dpf); assay: difference in excitability vs DMSO (percentage points); higher = more excitable than DMSO
# Outline: (§1)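 Library compounds were tested at 10 µM final in 100 µL egg water on wild-type 5 dpf zebrafish larvae in 96-well plates for 6 h, with 48 larvae per compound. After 3 h, plates at 28.5 ℃ were imaged every 6 s during a 3-h run of moving lines and 100 ms, 400Hz tones. Behaviours were quantified by Z-LaP Tracker and reported as the compound mean less the vehicle control mean, in percentage points.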
# [2] = system: Danio rerio larvae (5 dpf); assay: difference in startle response vs DMSO (percentage points); higher = stronger startle than DMSO
# Outline: as §1
# [3] = system: Danio rerio larvae (5 dpf); assay: difference in activity during first hour vs DMSO (percentage points); higher = more activity than DMSO
# Outline: as §1
# [4] = system: Danio rerio larvae (5 dpf); assay: difference in habituation to acoustic stimuli vs DMSO (percentage points); higher = more habituation than DMSO
# Outline: as §1
# [5] = system: Danio rerio larvae (5 dpf); assay: difference in combined optomotor response to red, green and blue moving lines vs DMSO (percentage points); higher = stronger optomotor response than DMSO
# Outline: as §1
SMILES,difference in excitability [1],difference in startle response [2],difference in activity during first hour [3],difference in habituation to acoustic stimuli [4],difference [5]
CC(C)c1nc(CN(C)C(=O)N[C@H](C(=O)N[C@@H](Cc2ccccc2)C[C@H](O)[C@H](Cc2ccccc2)NC(=O)OCc2cncs2)C(C)C)cs1 [Ritonavir],-4.63,0.564,2.31,6.79,1.78
CCOC(=O)[C@H](CCc1ccccc1)N[C@@H](C)C(=O)N1Cc2cc(OC)c(OC)cc2C[C@H]1C(=O)O [Moexipril (hydrochloride)],11.9,-4.62,7.71,2.63,-1.21
COC(=O)CCc1ccc(OCC(O)CNC(C)C)cc1 (stereo not given) [Esmolol (hydrochloride)],-2.69,4.98,5.19,-2.83,10.6
CNS(=O)(=O)CCc1ccc2[nH]cc(C3CCN(C)CC3)c2c1 [Naratriptan (hydrochloride)],8.93,2.03,-1.59,7.18,-2.72
CN(C/C=C/c1ccccc1)Cc1cccc2ccccc12 [Naftifine (hydrochloride)],11.1,-5.96,-7.66,1,7.26
Cc1nc2n(c(=O)c1CCN1CCC(c3noc4cc(F)ccc34)CC1)CCCC2 [Risperidone],14.4,5.09,7.15,4.04,-1.6
Clc1ccc(COC(Cn2ccnc2)c2ccc(Cl)cc2Cl)cc1 (stereo not given) [Econazole (nitrate)],7.22,-9.26,-22.1,-11.9,-16.9
CC(C)Nc1cccnc1N1CCN(C(=O)c2cc3cc(NS(C)(=O)=O)ccc3[nH]2)CC1 [Delavirdine (mesylate)],-2.46,-1.52,-9.21,7.6,-2.16
CCC1=C(C)CN(C(=O)NCCc2ccc(S(=O)(=O)NC(=O)N[C@H]3CC[C@H](C)CC3)cc2)C1=O [Glimepiride],-3.07,2.59,2.62,3.43,-2.24
N=C(N)N/N=C/c1c(Cl)cccc1Cl [Guanabenz (hydrochloride)],1.72,17.3,-12.1,5.15,8.58
CN(N=O)C(=O)N[C@@H](C=O)[C@@H](O)[C@H](O)[C@H](O)CO [Streptozotocin],-0.24,-1.97,-9.76,-6.76,-1.53
C[C@H]1CN(C[C@H](Cc2ccccc2)C(=O)NCC(=O)O)CC[C@@]1(C)c1cccc(O)c1 [Alvimopan],3.61,0.764,-3.96,3.02,-3.48
Cc1ccc(S(=O)(=O)NC(=O)NN2CCCCCC2)cc1 [Tolazamide],7.01,21.4,4.59,2.23,9.69
Cn1c(=O)c2[nH]cnc2n(C)c1=O [Aminophylline],4.39,0.67,2.88,-3.14,8.05
CC(C)c1c(C(=O)Nc2ccccc2)c(-c2ccccc2)c(-c2ccc(F)cc2)n1CC[C@@H](O)C[C@@H](O)CC(=O)O [Atorvastatin (calcium salt hydrate)],2,-0.915,-6.37,-0.794,-0.114
CN(C)[C@@H]1C(O)=C(C(N)=O)C(=O)[C@@]2(O)C(O)=C3C(=O)c4c(O)ccc(Cl)c4[C@@H](O)[C@H]3C[C@@H]12 [Demeclocycline (hydrochloride)],12.9,-2.29,4.59,7.81,2.94
CCS(=O)(=O)CCn1c([N+](=O)[O-])cnc1C [Tinidazole],0.787,3.72,7.24,0.838,7.16
CC1(C)NC(=O)N(c2ccc([N+](=O)[O-])c(C(F)(F)F)c2)C1=O [Nilutamide],3,-2.08,-12.2,3.08,-5.94
OC[C@H]1O[C@@H](O[C@@H]2[C@@H](CO)OC(O)(CO)[C@H]2O)[C@H](O)[C@@H](O)[C@H]1O (mixture of isomers) [Lactulose],2.43,-1.72,-2.1,-4.39,-4.94
Cc1cc(C(=O)NNCc2ccccc2)no1 [Isocarboxazid],9.42,3.52,-14,-2.77,4.57
CN(C)CCOC(=O)C(c1ccccc1)C1(O)CCCC1 (stereo not given) [Cyclopentolate (hydrochloride)],-10.4,-4.29,-7.59,-2.76,-2.74
COc1ccc2c(O[C@@H]3C[C@H]4C(=O)N[C@]5(C(=O)NS(=O)(=O)C6CC6)C[C@H]5/C=C\CCCCN(C)C(=O)[C@@H]4C3)cc(-c3nc(C(C)C)cs3)nc2c1C [Simeprevir (sodium salt)],13.8,-3.43,25.2,3.8,8.38
NC[C@@H](O)c1ccc(O)c(O)c1 [L-(-)-Norepinephrine (bitartrate hydrate)],5.69,-4.59,23,-6.22,6.76
CCCCc1oc2ccc(NS(C)(=O)=O)cc2c1C(=O)c1ccc(OCCCN(CCCC)CCCC)cc1 [Dronedarone (hydrochloride)],7.9,-9.8,11.1,-12.7,-11.9
